Most compounds without a hit are left out; they make up all but 2.5% or so of the library.
HSF1 inhib: HSF1 inhibition. NIH3T3-HGL HSE-luciferase, MG132-induced, luminescence 8 h; active compounds read low. activity change, negative = inhibition, % at 7.5 µM (by protocol). 300,000 tested, 0.77% active. AID 2098;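 active = more than half of replicate wells show activity change below -50%, luminescence cut by over half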;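 also: luciferase reports HSF-1 transcriptional activity via heat shock element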
GC-A act: GC-A (human) enzyme activation; P16066; 370,000 tested, 0.14% active; AID 1671463; HEK293 GC-A cells, cGMP TR-FRET, EC30 ANP; 0% at EC30 ANP, 100% saturating ANP; activation, % at 10 µM; in the data active = activation above about 40%
aDG glyco up: alpha-DG glycosylation activation | Pro5-aDG cells, alpha-DG glycosylation AlphaScreen (IIH6); 0% Pro5, 100% B10-LARGE cell signal | activation, % at 10 µM | 360,000 tested, 0.22% active;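 active = activation of at least 8% versus controls, or a plate z-score of at least 8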;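 also: Pro5 are CHO cells carrying HIG-tagged alpha-DG that lacks glycosylation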
HSF-1 act: increases HSF-1 driven luciferase reporter signal | NIH3T3-HGL HSF-1 luciferase reporter, MG132, 8 h; 100% = twice DMSO control signal | 300,000 tested, 1.7% active | activation, % at 9 µM | AID 504408;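 active = mean replicate activation of at least 50% with a set share of replicates each reaching 50%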
GC-B act: GC-B (human) receptor activation; 370,000 tested, 0.11% active; HEK293-GC-B cells, CNP EC30, cGMP TR-FRET; 0% at EC30 CNP, 100% saturating CNP; P20594; activation, % at 10 µM; AID 1920062;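 active = activation at 10 µM reaching about 35% in either raw or pattern-adjusted values, limit read from the data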
Target sequence (P20594 whole entry, looked up): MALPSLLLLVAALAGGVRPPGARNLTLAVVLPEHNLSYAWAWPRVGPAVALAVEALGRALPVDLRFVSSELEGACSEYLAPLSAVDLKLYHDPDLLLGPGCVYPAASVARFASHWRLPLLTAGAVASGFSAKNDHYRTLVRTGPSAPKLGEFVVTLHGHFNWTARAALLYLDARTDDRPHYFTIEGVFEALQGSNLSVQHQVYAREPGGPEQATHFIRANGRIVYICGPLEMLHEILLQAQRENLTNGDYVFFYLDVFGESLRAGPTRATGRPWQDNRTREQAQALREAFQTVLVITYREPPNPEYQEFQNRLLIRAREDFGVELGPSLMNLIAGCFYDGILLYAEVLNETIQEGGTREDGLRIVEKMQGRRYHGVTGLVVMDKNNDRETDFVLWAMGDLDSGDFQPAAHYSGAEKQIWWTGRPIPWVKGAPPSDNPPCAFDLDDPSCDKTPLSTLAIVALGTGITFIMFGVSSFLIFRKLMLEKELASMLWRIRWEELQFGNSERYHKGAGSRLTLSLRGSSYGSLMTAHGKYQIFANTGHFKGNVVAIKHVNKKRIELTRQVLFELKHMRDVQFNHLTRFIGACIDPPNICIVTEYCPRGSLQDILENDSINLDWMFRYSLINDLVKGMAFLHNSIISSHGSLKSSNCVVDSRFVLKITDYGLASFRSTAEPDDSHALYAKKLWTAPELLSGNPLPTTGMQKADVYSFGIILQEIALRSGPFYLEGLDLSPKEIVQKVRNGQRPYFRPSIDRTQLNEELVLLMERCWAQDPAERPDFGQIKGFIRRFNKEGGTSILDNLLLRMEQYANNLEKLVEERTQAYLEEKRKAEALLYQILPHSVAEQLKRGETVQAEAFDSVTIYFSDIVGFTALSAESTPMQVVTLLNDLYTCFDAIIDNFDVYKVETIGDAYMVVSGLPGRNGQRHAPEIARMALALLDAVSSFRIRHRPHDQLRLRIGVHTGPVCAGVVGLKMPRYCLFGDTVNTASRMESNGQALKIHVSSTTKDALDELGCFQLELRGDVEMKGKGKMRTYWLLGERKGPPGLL
Dyrk1A ADPGlo: blocks rat Dyrk1A kinase activity; Q63470; ADP-Glo luminescence, NFATc1 peptide; inhibition, % at 12.5 µM; 310,000 tested, 0.43% active; AID 504441; in the data active = inhibition above about 50%
aDG glyco conf: confirmation of alpha dystroglycan glycosylation activators; shares compounds with aDG glyco up; Pro5-aDG cells, alpha-DG glycosylation, IIH6 AlphaLISA; scaled to LARGE-overexpressing B10 cells as 100%; activation, % at 10 µM (by protocol); 600 tested, 17% active;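 active = activation of at least 7% in one or more replicates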;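 also: cells exposed to compound for two days before detection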
Numbers stand for hits.

How did C[C@@H]1CN([C@@H](C)CO)C(=O)CCCn2nncc2CO[C@H]1CN(C)Cc1ccc(Oc2ccccc2)cc1 do in these assays?
GC-A act: inactive; aDG glyco up: inactive; GC-B act: inactive

How did CC1CC(C)(C)CC2(C1)NC(=O)N(CC(=O)NC1CCCc3ccccc31)C2=O (stereo unspecified) do in these assays?
HSF1 inhib: inactive; GC-A act: inactive; aDG glyco up: inactive; HSF-1 act: inactive; GC-B act: inactive; Dyrk1A ADPGlo: inactive

What do the screens show for `O=Cc1ccc(C(=O)OCC(=O)NCCC2=CCCCC2)cc1`?
HSF1 inhib: inactive; GC-A act: inactive; aDG glyco up: inactive; HSF-1 act: inactive; GC-B act: inactive; Dyrk1A ADPGlo: inactive

How did Cc1ccc(CNC(=O)COc2cc(O)c3c(c2)OC(C)(C)CC3=O)cc1 do in these assays?
HSF1 inhib: inactive; GC-A act: inactive; aDG glyco up: inactive; HSF-1 act: inactive; GC-B act: inactive; Dyrk1A ADPGlo: inactive

Results for CCOC(=O)c1ccc(N2C(=O)c3n[nH]c(C)c3C2c2ccccc2)cc1 (stereo unspecified) ?
HSF1 inhib: inactive; GC-A act: inactive; aDG glyco up: 28; HSF-1 act: inactive; GC-B act: inactive; Dyrk1A ADPGlo: inactive; aDG glyco conf: inactive

What do the screens show for `O=C(Nc1ccc(-n2cc(Cl)cn2)cc1)c1ccncc1`?
HSF1 inhib: inactive; GC-A act: inactive; aDG glyco up: 2.8; HSF-1 act: inactive; GC-B act: inactive; Dyrk1A ADPGlo: inactive; aDG glyco conf: inactive

Results for CCCC(=O)N(Cc1cc(=O)[nH]c2ccccc12)c1ccccc1 ?
HSF1 inhib: inactive; GC-A act: inactive; aDG glyco up: 5.6; HSF-1 act: inactive; GC-B act: inactive; Dyrk1A ADPGlo: inactive; aDG glyco conf: inactive

Results for Nc1c(S(=O)(=O)c2cccs2)c2nc3ccccc3nc2n1CCc1ccccc1 ?
HSF1 inhib: inactive; GC-A act: inactive; HSF-1 act: inactive; GC-B act: inactive

What do the screens show for `CCn1c(=N)n(CC(=O)c2ccc(Cl)c(Cl)c2)c2ccccc21`?
HSF1 inhib: inactive; GC-A act: inactive; aDG glyco up: 8.0; HSF-1 act: inactive; GC-B act: inactive; Dyrk1A ADPGlo: inactive; aDG glyco conf: 9.1

Results for N#Cc1ccc(-c2nc3c4ccccc4ccn3c2CC2CCCCC2)cc1 ?
GC-A act: inactive; aDG glyco up: 22; GC-B act: inactive; aDG glyco conf: 7.2

Results for COc1ccccc1NS(=O)(=O)c1ccc(C(=O)NCCCN2CCOCC2)cc1 ?
GC-A act: inactive; aDG glyco up: 5.0; GC-B act: inactive; Dyrk1A ADPGlo: inactive; aDG glyco conf: inactive

What do the screens show for `CC[N+](C)(CC)CC(O)COCC1COc2ccccc2O1` (stereo unspecified)?
HSF1 inhib: inactive; GC-A act: inactive; aDG glyco up: 4.6; HSF-1 act: inactive; GC-B act: inactive; Dyrk1A ADPGlo: inactive; aDG glyco conf: inactive

Results for O=[N+]([O-])c1ccc(N=NNc2ccccc2)cc1 ?
HSF1 inhib: inactive; aDG glyco up: inactive; HSF-1 act: inactive; Dyrk1A ADPGlo: inactive

Results for O=C1c2ccccc2OC2(C=Cc3ccccc3O2)N1Cc1ccccc1 (stereo unspecified) ?
HSF1 inhib: inactive; GC-A act: inactive; aDG glyco up: inactive; HSF-1 act: inactive; GC-B act: inactive; Dyrk1A ADPGlo: inactive

Results for COc1ccc(C)cc1NC(=O)CNc1ccccc1CN(C)C1CCCCC1 ?
HSF1 inhib: inactive; GC-A act: inactive; aDG glyco up: inactive; HSF-1 act: inactive; GC-B act: inactive; Dyrk1A ADPGlo: inactive

How did CCSc1nnc(SCC(=O)c2c(N)n(C)c(=O)n(C)c2=O)s1 do in these assays?
GC-A act: inactive; aDG glyco up: 4.2; GC-B act: inactive; Dyrk1A ADPGlo: inactive; aDG glyco conf: inactive

Results for Cc1cc(C)cc(C(=O)Nc2ccc(NC(=O)Cc3ccccc3)cc2)c1 ?
HSF1 inhib: inactive; GC-A act: inactive; aDG glyco up: inactive; HSF-1 act: inactive; GC-B act: inactive; Dyrk1A ADPGlo: inactive
